The text below walks through data of PubChem BioAssay (NCI).

The nature of assay [1]: NCI Yeast Anticancer Drug Screen. Data for the rad50 strain (AID 155).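 Further: 0% = growth of vehicle-only cultures of the same strain.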 The note with it: S. cerevisiae rad50 strain growth inhibition; at 50.0 µM; hits give high values. In a few lines:
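Inhibition values express reduced yeast growth in compound-treated cultures relative to vehicle-treated controls.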

Assay [2] can be described thus: NCI Yeast Anticancer Drug Screen. Data for the mec2-1 strain (AID 157). The note with it: S. cerevisiae mec2-1 strain, at 50.0 µM, hits give high values. In a few lines: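 Compounds were applied to mec2-1 yeast cells. Their growth was then compared with that of vehicle-treated cultures to give growth inhibition.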
Assay [3] in a line: NCI Yeast Anticancer Drug Screen. Data for the sgs1 mgt1 strain (AID 161).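 Further: 0% = growth of cultures given vehicle only.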 Particulars: S. cerevisiae sgs1 mgt1 strain, at 50.0 µM, hits give high values. In a few lines:
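Yeast cells carrying a defined DNA-repair defect were exposed to test compounds. Growth inhibition was measured relative to vehicle-treated controls.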

Assay [4] in a line: NCI Yeast Anticancer Drug Screen. Data for the cln2 rad14 strain (AID 165).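 Further: 0% = growth equal to vehicle treated cultures.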 Particulars: S. cerevisiae cln2 rad14 strain, at 50.0 µM, hits give high values. In a few lines:
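Strain: cln2 rad14 yeast, altered in cell cycle control and DNA damage repair. Read-out: growth inhibition vs vehicle.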

The nature of assay [5]: NCI Yeast Anticancer Drug Screen. Data for the bub3 strain (AID 167). Particulars: S. cerevisiae bub3 mutant strain, at 50.0 µM, hits give high values. In a few lines: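 Steps: expose the mutant yeast strain to compound; grow alongside vehicle-treated cultures; measure growth; express inhibition against the vehicle cultures.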
Assay [6] in a line: NCI Yeast Anticancer Drug Screen. Data for the mlh1 rad18 strain (AID 175). The note with it: S. cerevisiae mlh1 rad18 strain growth inhibition; at 50.0 µM; hits give high values. In a few lines: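 A repair-deficient yeast strain is exposed to test compound, and growth is scored relative to vehicle-treated controls.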

This is part of a sample that, as a whole, favours compounds with a hit. Of some 79,000 tested, about 15% had one in any assay. Values without a mark were called inactive. Activity calls are given as the source filed them. No stated cut-off is given here; in the data, active means growth inhibition above about 70%; inactive means the rest.

With `CC1=NN(C(=O)c2ccccc2O)C(=O)/C1=C/c1ccc(O)cc1`, the growth inhibition was 6.3% in assay [1]; -16.1% in assay [2]; -15.5% in assay [3]; -5.65% in assay [4]; -11.8% in assay [5]; -27.6% in assay [6].
Take `O=C(O)CCNCCCCNCCC(=O)O`: the growth inhibition in assay [1] was 6.2%; in assay [2], -11.8%; in assay [3] it was -23.9%; in assay [4], -1.5%; in assay [5], -22.6%; in assay [6] it was -22.3%.
`CCOC(=O)NN1C(=O)C(=P(c2ccccc2)(c2ccccc2)c2ccccc2)C(C(=O)OC)=C1C`: the growth inhibition was -4.05% in assay [1]; 4.45% in assay [2]; -6.75% in assay [3]; 11.8% in assay [4]; -6.65% in assay [5]; -4.85% in assay [6].
For `CC(=O)OC(C[N+]1(C)CCCCCC1)C[N+]1(C)CCCCCC1`, the growth inhibition was -34.6% in assay [1]; -4.8% in assay [2]; -17.8% in assay [3]; -27.6% in assay [4]; 7.95% in assay [5]; -11.2% in assay [6].
Turning to `C[CH2][Ge]([CH2]C)[CH2]C.C[CH2][Ge]([CH2]C)[CH2]C`, the growth inhibition was 6.5% in assay [1]; 0.35% in assay [2]; -2.45% in assay [3]; -25.4% in assay [4]; 0.9% in assay [5]; -3% in assay [6].
With `CCOC(=O)C(=O)c1c[nH]c2ccccc12`, the growth inhibition was -3.35% in assay [1]; 2.45% in assay [2]; -2.5% in assay [3]; -12.1% in assay [4]; 6.4% in assay [5]; 10% in assay [6].
On to `CCOC(=O)c1ccc(N[C@@H]2c3cc4c(cc3C(c3cc(OC)c(O)c(OC)c3)[C@H]3C(=O)OCC32)OCO4)cc1` (stereo not given in full), for which the growth inhibition is 85.6% (active) in assay [1]; 91.7% (active) in assay [2]; 89.2% (active) in assay [3]; 87.5% (active) in assay [4]; 88% (active) in assay [5]; 88.8% (active) in assay [6].
For `CCC(=O)Oc1ccc([N+](=O)[O-])cc1[N+](=O)[O-]`, the growth inhibition in assay [1] is 38.6%; in assay [2], 30.6%; in assay [3], 49.3%; in assay [4], 26.6%; in assay [5] it was -0.5%; in assay [6], 21.6%.
Consider `Clc1cccc(Cl)c1/C=N/N1CCN(/N=C/c2c(Cl)cccc2Cl)CC1`, for which the growth inhibition in assay [1] is 18.9%; in assay [2], 10.1%; in assay [3] it was 17.9%; in assay [4], 6.45%; in assay [5], -4.1%; in assay [6] it was 0.7%.
On to `[N-]=[N+]=NC12CC3C4CC5CC3C(C1)C(C5)C4C2`, for which the growth inhibition in assay [1] is 10.3%; in assay [2] it was 0.6%; in assay [3], -6.65%; in assay [4], 10.2%; in assay [5] it was -6.15%; in assay [6] it was -8.45%.
For the compound `CC(C)(C)C(=CS(=O)/N=C/c1ccccc1)C(C)(C)C` (stereo not given), the growth inhibition in assay [1] was -27.4%; in assay [2] it was -33%; in assay [3] it was -28.6%; in assay [4], -7%; in assay [5], -37%; in assay [6], -9.85%.
For the compound `O=[N+]([O-])c1cccc(-c2csc(N=Nc3c(O)[nH]c4ccccc34)n2)c1`, the growth inhibition is -29.6% in assay [1]; -8.9% in assay [2]; -0.3% in assay [3]; -12.9% in assay [4]; 14.2% in assay [5]; 13.3% in assay [6].
As to `CN(C)c1ccc(/C=C(\C#N)C(=O)c2ccccc2)cc1Br`, the growth inhibition was 0.55% in assay [1]; -6.1% in assay [2]; 1.85% in assay [3]; 22.7% in assay [4]; -15.2% in assay [5]; 13.8% in assay [6].
With `Cc1ccc2c(c1)-c1cc(C)ccc1C2`, the growth inhibition was 29.1% in assay [1]; 19.9% in assay [2]; 16.4% in assay [3]; 15% in assay [4]; 29.4% in assay [5]; -1.35% in assay [6].
On to `O=C(NCCCCCCCCCNC(=O)C12CC3CC(CC(C3)C1)C2)C12CC3CC(CC(C3)C1)C2`, for which the growth inhibition in assay [1] was 23.2%; in assay [2], 9.2%; in assay [3], 21.7%; in assay [4], 29.5%; in assay [5], -1.55%; in assay [6], 28.4%.
Take `Cc1ccccc1-c1nnc(-c2ccc3ccccc3c2)o1`: the growth inhibition in assay [1] was 7.3%; in assay [2], -4.25%; in assay [3] it was -4.65%; in assay [4], -36.5%; in assay [5] it was 1.05%; in assay [6], -1.05%.
For the compound `COC(=O)c1cc(-c2ccc(N)cc2)c2c(=O)n(-c3ccccc3)[nH]c2n1`, the growth inhibition in assay [1] is 26.1%; in assay [2], 19%; in assay [3] it was 30.9%; in assay [4], -0.65%; in assay [5] it was -1.4%; in assay [6] it was 6.45%.
Consider `CCOC(=O)C(C#N)C1CCCC(C)CC1` (stereo not given), for which the growth inhibition was 13% in assay [1]; 6.5% in assay [2]; 3.5% in assay [3]; 2.65% in assay [4]; 34.1% in assay [5]; 7.55% in assay [6].
Take `O=C(O)c1ccccc1Oc1ccc([N+](=O)[O-])cc1[N+](=O)[O-]`: the growth inhibition in assay [1] is 4.3%; in assay [2], 16.8%; in assay [3], 32%; in assay [4], -82%; in assay [5], 26.8%; in assay [6], 20.1%.
In the case of `COc1ccc(N=NN(C(C)=O)c2ccccc2)cc1`, the growth inhibition was 2.85% in assay [1]; 10.2% in assay [2]; 35.5% in assay [3]; -5.75% in assay [4]; -1% in assay [5]; 19.1% in assay [6].
